Test results from PubChem BioAssay (NCATS).
Values joined by “and” are separate entries in the source; they are usually repeats but may differ in a detail not shown here. Equal values may be shown once. Inconclusive results are not listed. Where a structure was tested more than once in an assay, its records may differ in their call. Active and inactive are the calls of the source. Unless noted, calls follow the shape of the dose curve; as a rule, active = well fitted curve in the direction sought with a large enough effect; inconclusive = small, poorly fitted or top-dose-only effect, or another doubt; inactive = no such curve, though single readings can be large; an effect the other way counts as inactive or inconclusive.

How the values were obtained:
[1] = target: Voltage-gated inwardly rectifying potassium channel KCNH2 (Homo sapiens) (UniProt Q12809); test: qHTS Assay for Small Molecule Inhibitors of the Human hERG Channel Activity (AID 588834);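 also: lower thallium flux fluorescence means stronger hERG block; nearly all actives have a fitted effect of over 50% in size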; also: potency is read from the fitted curve at half-maximal effect
Voltage-gated inwardly rectifying potassium channel KCNH2 (Homo sapiens), sequence (Q12809 whole entry, looked up): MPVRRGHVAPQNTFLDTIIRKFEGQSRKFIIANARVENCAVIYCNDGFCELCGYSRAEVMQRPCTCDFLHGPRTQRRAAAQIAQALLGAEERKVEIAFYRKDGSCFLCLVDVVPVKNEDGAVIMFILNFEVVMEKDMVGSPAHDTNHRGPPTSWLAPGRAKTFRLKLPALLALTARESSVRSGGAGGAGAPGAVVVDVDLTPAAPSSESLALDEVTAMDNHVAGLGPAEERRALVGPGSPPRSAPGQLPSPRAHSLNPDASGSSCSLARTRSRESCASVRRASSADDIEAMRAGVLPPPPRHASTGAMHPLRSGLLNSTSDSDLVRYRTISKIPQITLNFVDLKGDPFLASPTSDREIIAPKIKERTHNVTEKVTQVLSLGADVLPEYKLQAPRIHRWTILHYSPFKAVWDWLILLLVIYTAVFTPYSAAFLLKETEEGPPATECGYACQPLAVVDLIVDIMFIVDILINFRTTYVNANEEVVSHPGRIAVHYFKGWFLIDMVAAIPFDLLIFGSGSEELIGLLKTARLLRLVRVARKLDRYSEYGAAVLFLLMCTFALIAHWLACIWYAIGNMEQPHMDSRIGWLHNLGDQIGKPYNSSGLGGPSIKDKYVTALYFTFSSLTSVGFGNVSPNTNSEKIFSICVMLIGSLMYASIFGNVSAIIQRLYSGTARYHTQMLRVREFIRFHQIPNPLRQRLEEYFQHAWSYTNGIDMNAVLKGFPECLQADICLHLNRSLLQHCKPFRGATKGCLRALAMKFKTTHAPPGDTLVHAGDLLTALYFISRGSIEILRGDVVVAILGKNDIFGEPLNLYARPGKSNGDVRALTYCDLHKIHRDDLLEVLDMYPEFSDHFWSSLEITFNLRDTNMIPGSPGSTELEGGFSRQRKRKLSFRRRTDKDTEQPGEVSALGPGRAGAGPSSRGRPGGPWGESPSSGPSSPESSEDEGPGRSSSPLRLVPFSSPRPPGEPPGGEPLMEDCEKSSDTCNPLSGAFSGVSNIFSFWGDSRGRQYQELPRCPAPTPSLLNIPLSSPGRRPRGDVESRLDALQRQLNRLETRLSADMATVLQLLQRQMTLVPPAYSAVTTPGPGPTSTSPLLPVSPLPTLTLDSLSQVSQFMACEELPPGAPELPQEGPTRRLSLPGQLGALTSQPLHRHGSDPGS
Method in brief: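 U2OS cells BacMam-transduced with hERG, 2000 cells/well, compound ~10 min at 37 °C before stimulation buffer. FluxOR thallium flux fluorescence read kinetically on FDSS; decrease indicates block; AC50 from Hill fits.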

[2] = target: Luciferin 4-monooxygenase (Photinus pyralis) (UniProt P08659); test: Biochemical firefly luciferase enzyme assay for NPC (AID 624030); also: nearly all actives have a fitted effect of over 70% in size; also: potency is read from the fitted curve at half-maximal effect
Luciferin 4-monooxygenase (Photinus pyralis), sequence (P08659 whole entry, looked up): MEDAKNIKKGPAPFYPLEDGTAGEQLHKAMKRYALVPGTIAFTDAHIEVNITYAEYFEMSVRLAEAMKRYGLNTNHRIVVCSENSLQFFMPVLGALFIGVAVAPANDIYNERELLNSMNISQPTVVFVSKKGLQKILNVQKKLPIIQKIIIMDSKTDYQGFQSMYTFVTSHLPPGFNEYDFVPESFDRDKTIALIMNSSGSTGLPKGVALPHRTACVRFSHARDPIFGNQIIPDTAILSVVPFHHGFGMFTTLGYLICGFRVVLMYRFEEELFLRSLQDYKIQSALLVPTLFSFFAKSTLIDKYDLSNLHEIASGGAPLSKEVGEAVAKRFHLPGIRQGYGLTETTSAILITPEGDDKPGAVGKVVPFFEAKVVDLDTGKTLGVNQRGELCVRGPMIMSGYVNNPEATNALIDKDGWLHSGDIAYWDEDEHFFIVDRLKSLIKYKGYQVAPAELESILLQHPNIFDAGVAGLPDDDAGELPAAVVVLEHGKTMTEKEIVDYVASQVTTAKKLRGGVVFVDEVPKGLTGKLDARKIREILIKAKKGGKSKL
Method in brief: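 Counter-screen for direct inhibition of the luciferase enzyme by approved-drug library compounds, run at 10 nM enzyme in 50 mM Tris acetate (final). Luminescence was read within 5 min of enzyme-buffer addition and normalized to PTC124 versus DMSO (0%).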

[3] = S16 Schwann cell viability assay (CellTiter-Glo assay) (AID 624031);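 also: native untransfected S16 rat Schwann cells; cellular ATP luminescence as a viability measure; series mostly up to about 58 µM; plate controls were DMSO-treated cells for no effect and cell-free wells for full effect; nearly all actives have a fitted effect of over 70% in size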
Method in brief: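 Parental S16 cells, 24 h compound, 37 °C. ATP-luminescence viability; DMSO = 0% activity, empty wells as reference; curves classified by fit quality and efficacy.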

[4] = S16 Schwann cell PMP22 intronic element firefly luciferase assay (AID 624032); also: nearly all actives have a fitted effect of over 30% in size; also: potency is read from the fitted curve at half-maximal effect
Method in brief: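 Rat S16 Schwann cells stably carrying a PMP22 intronic element-driven Fluc reporter were seeded overnight, then exposed to compounds for 24 h at 37 °C. Luminescence was normalized to PTC124 (positive control) and DMSO (0% activity).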

[5] = S16 Schwann cell PMP22 intronic element beta-lactamase assay (AID 624044; calls by dose curve; also: nearly all actives have a fitted effect of over 15% in size; also: potency is read from the fitted curve at half-maximal effect)
Method in brief: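 Rat S16 Schwann cells with beta-Lac driven by a PMP22 intronic element, compound-treated 24 h at 37 °C. LiveBLAzer FRET B/G read: 460 nm normalized to potassium clavulanate vs DMSO; 535 nm FRET as viability; concentration-effect curves classified.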

[6] = target: Tumor necrosis factor (Homo sapiens) (UniProt P01375); test: qHTS assay to identify small molecules that stimulate Tumor Necrosis Factor-alpha (TNF-alpha) secretion (AID 651757; active = well fitted curve in the direction sought with a large enough effect in the signal ratio; the % refers to the signal ratio; also: 0% is about no effect)
Tumor necrosis factor (Homo sapiens), sequence (P01375 whole entry, looked up): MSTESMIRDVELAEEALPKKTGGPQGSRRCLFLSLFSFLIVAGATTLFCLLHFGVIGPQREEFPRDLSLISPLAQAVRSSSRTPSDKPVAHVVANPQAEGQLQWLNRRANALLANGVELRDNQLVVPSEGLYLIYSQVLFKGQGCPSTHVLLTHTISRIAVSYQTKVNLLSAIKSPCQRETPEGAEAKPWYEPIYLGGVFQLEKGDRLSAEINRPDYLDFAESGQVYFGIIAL
Method in brief: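 Read-out is HTRF, a TR-FRET sandwich of cryptate- and XL665-labeled anti-TNF-alpha antibodies detecting cytokine secreted by THP-1 cells. Cells had been incubated with test compounds at 37 C for 17 hrs beforehand.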

[7] = qHTS assay for environmental chemicals that activate the Aryl hydrocarbon Receptor (AhR) signaling pathway (AID 651777); details: 1A2-DRE human hepatoma cells, luciferase, 24 h; activation: hits give high values; also: % of control where 0% means no effect; nearly all actives have a fitted effect of over 15% in size
Method in brief: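 Reporter gene assay: hepatoma cells with DRE/CYP1A2-luciferase, 24 hr compound incubation at 37 C, 5% CO2, luminescence after One-Glo (30 min, RT).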

[8] = target: Glutaminase kidney isoform, mitochondrial (Homo sapiens) (UniProt O94925); test: qHTS for Inhibitors of Glutaminase (GLS): LOPAC Validation (AID 624146);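 also: glutamate product detected by oxidase and peroxidase coupled Amplex red fluorescence gain; series mostly up to about 46 µM; % is scaled to controls: 0 for no effect and ±100 for the full control effect; nearly all actives have a fitted effect of over 60% in size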
Glutaminase kidney isoform, mitochondrial (Homo sapiens), sequence (O94925 whole entry, looked up, canonical isoform): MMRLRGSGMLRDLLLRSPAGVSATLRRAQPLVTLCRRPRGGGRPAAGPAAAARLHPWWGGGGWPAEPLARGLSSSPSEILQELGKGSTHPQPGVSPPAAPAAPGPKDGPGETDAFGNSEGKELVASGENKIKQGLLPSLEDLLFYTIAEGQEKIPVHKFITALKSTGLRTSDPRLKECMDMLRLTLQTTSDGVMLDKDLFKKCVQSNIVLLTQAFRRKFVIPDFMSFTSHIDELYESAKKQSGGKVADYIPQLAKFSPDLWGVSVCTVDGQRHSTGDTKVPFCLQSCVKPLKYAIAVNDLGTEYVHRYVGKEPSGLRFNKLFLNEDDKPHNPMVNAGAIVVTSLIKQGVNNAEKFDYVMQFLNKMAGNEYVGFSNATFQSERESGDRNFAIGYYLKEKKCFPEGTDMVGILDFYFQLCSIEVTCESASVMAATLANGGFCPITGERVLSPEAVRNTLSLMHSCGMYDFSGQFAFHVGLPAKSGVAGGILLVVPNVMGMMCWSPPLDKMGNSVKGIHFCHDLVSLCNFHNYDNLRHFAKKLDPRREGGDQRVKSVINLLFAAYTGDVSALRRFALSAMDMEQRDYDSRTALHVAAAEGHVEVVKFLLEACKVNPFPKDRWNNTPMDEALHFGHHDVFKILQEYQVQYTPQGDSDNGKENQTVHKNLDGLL
Method in brief: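 Read-out is an Amplex red fluorescence increase coupled through glutamate oxidase and HRP, measured before and after 30 min room-temperature incubation. hKGA is in 45 mM KH2PO4 (pH 8.2) with 0.02% Tween-20; glutamine added as 1mM solution.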

[9] = qHTS of Trypanosoma Brucei Inhibitors: LOPAC Validation (AID 624147); also: 0% is about no effect
Method in brief: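 Readout: single end-point luminescence (Kinase-Glo Plus, 10 min). Reaction conditions were TbPYK/substrate plus 130 uM ADP, 45 min at RT, pH 7.2 TEA buffer. No-enzyme wells served as controls, and data were normalized before concentration-response fitting.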

[10] = target: Glucagon-like peptide 1 receptor (Homo sapiens) (UniProt P43220); test: qHTS of GLP-1 Receptor Agonists: LOPAC Validation (AID 624148);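 also: 0% is about no effect; higher luminescence signal means agonism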
Glucagon-like peptide 1 receptor (Homo sapiens), sequence (P43220 whole entry, looked up): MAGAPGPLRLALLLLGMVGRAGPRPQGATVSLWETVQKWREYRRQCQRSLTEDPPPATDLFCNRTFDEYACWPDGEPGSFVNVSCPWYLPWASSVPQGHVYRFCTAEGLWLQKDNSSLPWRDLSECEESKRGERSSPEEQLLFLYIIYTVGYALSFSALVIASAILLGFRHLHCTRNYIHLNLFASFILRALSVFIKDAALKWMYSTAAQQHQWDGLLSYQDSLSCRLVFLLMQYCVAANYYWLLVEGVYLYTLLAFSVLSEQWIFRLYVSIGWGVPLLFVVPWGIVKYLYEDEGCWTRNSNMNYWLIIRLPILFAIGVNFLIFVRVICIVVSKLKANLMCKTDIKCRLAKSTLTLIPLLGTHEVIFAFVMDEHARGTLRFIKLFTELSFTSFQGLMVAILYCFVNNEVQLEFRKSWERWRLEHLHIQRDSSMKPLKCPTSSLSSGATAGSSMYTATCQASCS
Method in brief: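 HEK293 cells stably co-expressing a cAMP-responsive luciferase reporter and a hypersensitive GLP-1R were plated 12 h at 37 °C and exposed to compounds for 4-6 hr at 37 °C, 5% CO2. Luminescence was read 12 min after adding detection reagent.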

[11] = qHTS of Nrf2 Activators: LOPAC Validation (AID 624149); also: 0% is about no effect
Method in brief: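 Luminescence read-out of ARE-luciferase activation: AREc32_Fluc cells treated with compounds for 24 hr at 37 deg C, then lysed with Steady-Glo for 30 min at room temperature before reading.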

[12] = HTS Assay for Allosteric Antagonists of the Human D2 Dopamine Receptor: Hit Validation in HTRF (AID 624455);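 also: stable D1 dopamine receptor cell line scored for blocking the D1 response; % is scaled to controls: 0 for no effect and ±100 for the full control effect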
Method in brief: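 First, antagonism was screened by calcium flux in a force-coupled, inducible Hek293 Trex D2 line challenged with EC80 dopamine. Hits then went into an HTRF assay in cells stably expressing D1, testing inhibition of the D1 response.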

C[C@@H](O)[C@H]1C(=O)N2C(C(=O)O)=C(S[C@@H]3CN[C@H](CNS(N)(=O)=O)C3)[C@H](C)[C@H]12
inactive: Potency [1] | Potency [2] | Potency [3] | Potency [4] | Potency [5]

O=C(O)C(Cc1cc(I)c(O)c(I)c1)c1ccccc1 (stereo unspecified)
inactive: Potency [1] | Potency [2] | Potency [3] | Potency [4] | Potency [5]

CCCCN=C(N)N=C(N)N
inactive: Potency [1] | Potency [2] | Potency [3] | Potency [4] | Potency [5]

CCCCc1cc2ccccc2c(OCCN(C)C)n1
active: Potency [1] 7.94 µM
inactive: Potency [2] | Potency [3] | Potency [4] | Potency [5]

Nc1ccc(S(=O)(=O)Nc2cnc3ccccc3n2)cc1
inactive: Potency [1] | Potency [2] | Potency [3] | Potency [4] | Potency [5]

CC(=O)Nc1ncc([N+](=O)[O-])s1
inactive: Potency [1] | Potency [2] | Potency [3] | Potency [5]

N#CCC(=O)NN
inactive: Potency [1] | Potency [2] | Potency [3] | Potency [4]

CC(=O)Nc1ccc(OCC(O)CNC(C)C)cc1 (stereo unspecified)
inactive: Potency [1] | Potency [2] | Potency [3] | Potency [4]

Oc1ccc(Cl)cc1Cc1cc(Cl)ccc1O
inactive: Potency [2] | Potency [3] | Potency [4] | Potency [5] | outcome [6] | activation [7] -1.39% and 3.39%
active: Potency [1] 28.2 µM

O=c1[nH]c(=O)n([C@H]2C[C@H](O)[C@@H](CO)O2)cc1F
inactive: Potency [1] | Potency [2] | Potency [3]
active: Potency [5] 0.0056 µM

CCCCCCCCCCCCSCCOCCO
inactive: Potency [1] | Potency [2] | Potency [3] | Potency [5]

CN1CCC(OC(c2ccccc2)c2ccccc2)CC1
inactive: Potency [2] | Potency [3] | Potency [4] | Potency [5]
active: Potency [1] 4.47 µM

COc1cc(N)c(Cl)cc1C(=O)NC1CCN(Cc2ccccc2)CC1
active: Potency [1] 5.01 µM
inactive: Potency [2] | Potency [3] | Potency [4] | Potency [5]

COc1cc(C(=O)NCc2ccc(OCCN(C)C)cc2)cc(OC)c1OC
inactive: Potency [1] | Potency [2] | Potency [3] | Potency [4] | Potency [5]

OC(C#CCN1CCCC1)(c1ccccc1)c1ccccc1
inactive: Potency [2] | Potency [3] | Potency [5]
active: Potency [1] 22.4 µM

Nc1nc(-c2ccccc2)c(Br)c(=O)[nH]1
inactive: Potency [1] | Potency [2] | Potency [3] | Potency [4] | Potency [5]

COc1ccc(C(=O)c2ccccc2O)c(O)c1
inactive: Potency [1] | Potency [2] | Potency [3] | Potency [4] | Potency [5]

Nc1ccc(S(=O)(=O)NCc2ccccc2)cc1
inactive: Potency [1] | Potency [2] | Potency [3] | Potency [5]

Nc1nc(N)c(-c2ccccc2)s1
inactive: Potency [1] | Potency [2] | Potency [3] | Potency [4] | Potency [5]

Cc1c(-c2ccccc2)oc2c(C(=O)OCCN3CCCCC3)cccc2c1=O
inactive: Potency [1] | Potency [2] | Potency [3] | Potency [5]

CC(C)Nc1cccnc1N1CCN(C(=O)c2cc3cc(NS(C)(=O)=O)ccc3[nH]2)CC1
active: Potency [1] 8.91 µM | Potency [4] 14.4 µM
inactive: Potency [2] | Potency [3] | Potency [5]

Cc1ccc(-c2ncc(Cl)cc2-c2ccc(S(C)(=O)=O)cc2)cn1
inactive: Potency [1] | Potency [2] | Potency [3] | Potency [5]

NS(=O)(=O)Cc1noc2ccccc12
inactive: Potency [1] | Potency [2] | Potency [3] | Potency [4] | Potency [5]

NC(=O)C1(N2CCCCC2)CCN(CCCC(=O)c2ccc(F)cc2)CC1
active: Potency [1] 3.55 µM
inactive: Potency [2] | Potency [3] | Potency [4] | Potency [5]

CC(=O)NO
inactive: Potency [1] | Potency [2] | Potency [3] | Potency [4] | Potency [5]

CC(C)(C)NC[C@H](O)COc1nsnc1N1CCOCC1
inactive: Potency [1] | Potency [2] | Potency [3] | Potency [4] | outcome [8] | outcome [9] | outcome [10] | outcome [11] | outcome [12]

c1ccc(CC2=NCCN2)cc1
inactive: Potency [1] | Potency [2] | Potency [3] | Potency [5]

CCOC(=O)[C@H](CCc1ccccc1)N[C@@H](C)C(=O)N1[C@H](C(=O)O)C[C@H]2CCCC[C@@H]21
inactive: Potency [1] | Potency [2] | Potency [3] | Potency [4] | Potency [5] | outcome [8] | outcome [9] | outcome [10] | outcome [11] | outcome [12]

CCC(CC)(CC(=O)Nc1cccc(/C=C/c2nc(C3CCC3)cs2)c1)C(=O)O
inactive: Potency [1] | Potency [3] | Potency [4] | Potency [5]
active: Potency [2] 5.73 µM
